High-throughput results deposited in PubChem by National Center for Advancing Translational Sciences (NCATS).
MARV entry inh: Marburg virus entry inhibition. Marburg virus pseudotyped entry inhibition, cell reporter. actives 1.8% (n = 300,000). AID 540276. Potency, µM (titrated, usually from 37.8 µM), without a hit: top-dose activity change, negative = inhibition, actives largely listed as inhibitors; calls by dose curve; tested in HEK293 cells
LASV entry inh: blocks Lassa virus binding to or entry into cells. Lassa virus pseudotype entry inhibition, cell reporter. Potency, µM (doses to about 37.9 µM), for the others: top-dose activity change, negative = inhibition, hits mostly inhibitors. actives 1.2% (n = 300,000). AID 540256; calls by dose curve; tested in HEK293 cells; further: nearly all actives have a fitted effect of over 50% in size
AmpC no deterg: AmpC beta-lactamase inhibition without detergent. AmpC nitrocefin hydrolysis, absorbance 480 nm, 0.0001% Triton. P00811. Potency, µM (titrated, usually from 57.1 µM), for inactives: top-dose activity change, negative = inhibition, most hits filed as inhibitors. actives 0.52% (n = 330,000);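 further: plate controls were no compound for no effect and no enzyme for full effect; nearly all actives have a fitted effect of over 20% in size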
Target sequence (P00811 whole entry, looked up): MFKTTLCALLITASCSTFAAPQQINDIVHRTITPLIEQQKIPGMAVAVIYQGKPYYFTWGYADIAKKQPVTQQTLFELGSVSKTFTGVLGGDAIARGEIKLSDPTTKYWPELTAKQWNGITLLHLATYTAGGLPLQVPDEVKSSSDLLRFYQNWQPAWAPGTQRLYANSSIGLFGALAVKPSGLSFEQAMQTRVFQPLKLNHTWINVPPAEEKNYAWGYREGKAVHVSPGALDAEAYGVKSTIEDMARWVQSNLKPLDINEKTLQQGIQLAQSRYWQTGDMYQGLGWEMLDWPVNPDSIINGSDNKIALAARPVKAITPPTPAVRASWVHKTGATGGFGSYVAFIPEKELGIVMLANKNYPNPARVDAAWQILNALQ
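20 mM phosphate pH 7.0 + 0.01% (detergent screen) or 0.0001% Triton X-100; 5.3 nM AmpC reagent; cpd preinc 15 min RT; nitrocefin (800 uM stock) to start; A480 q20 s × 4 min; Activity was normalised to no-enzyme and no-compound control wells.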
AMA1-RON2 inh: inhibitors of Plasmodium falciparum AMA1-RON2 interaction. Potency, µM (titrated, usually from 58.2 µM), inactives show top-dose activity change, negative = inhibition, actives largely listed as inhibitors. AlphaScreen AMA1-biotinylated RON2 peptide binding. actives 0.2% (n = 360,000). AID 720542;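 further: 0% = vehicle wells and -100% = peptide control; nearly all actives have a fitted effect of over 45% in size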
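AMA1 (3D7) with his tag at 25 nM final met compounds first, then biotinylated RON2 peptide at 25 nM; detection used donor plus acceptor beads, 10 µg/mL apiece, read by AlphaScreen after 30 min at room temperature.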
AmpC detergent: blocks E. coli AmpC beta-lactamase in detergent assay; actives 0.041% (n = 370,000); AmpC hydrolysis of nitrocefin, absorbance 480 nm, 0.01% Triton; P00811; Potency, µM (doses to about 114 µM), for inactives: top-dose activity change, negative = inhibition, most hits filed as inhibitors;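 further: 0% = no-compound wells and -100% = no-enzyme wells; nearly all actives have a fitted effect of over 25% in size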
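AmpC (5.3 nM in the dispensed reagent) in 20 mM phosphate pH 7.0 with 0.01% (detergent screen) or 0.0001% Triton X-100 was preincubated with compounds for 15 min at room temperature. Nitrocefin was then added from an 800 uM solution, and hydrolysis was followed at 480 nm.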
Active calls of the source: *; ? = inconclusive; / = no result given; [ ] = another dose, or the depositor's remark. Sampled rows, rich in hits. Any-hit rate of the full collection: about 2.3%. Unless noted, the call rests on the fitted dose curve; in most records, active means well fitted curve in the direction sought with a large enough effect; inconclusive means small, poorly fitted or top-dose-only effect, or another doubt; inactive means no such curve, though single readings can be large; an effect the other way counts as inactive or inconclusive. Unless noted, on the % scale 0 is the no-effect control and ±100 the full control effect; potency means the concentration at half of the fitted maximal effect.

SMILES	MARV entry inh	LASV entry inh	AmpC no deterg	AMA1-RON2 inh	AmpC detergent
Cc1c(C)c2cc(Cl)c(O)c(CN3CCC[C@@H](C)C3)c2oc1=O	0%	/	/	/	/
COc1cc([C@H]2C(C(=O)c3cccs3)=C(O)C(=O)N2c2cc(C)on2)ccc1O	11%[46.1 µM]	/	/	/	/
COc1ccc(-c2nc(SCC(=O)Nc3ccc4c(c3)OCCO4)c(-c3ccc(C)cc3)[nH]2)cc1OC	?	?	/	/	18%
COc1ccc2ncn(-c3cc(OC(C)c4ccccc4Cl)c(C(N)=O)s3)c2c1 (stereo not given)	/	0.1µM*	/	/	/
Cc1c(C(=O)NC(=S)Nc2ccc(NC(=O)c3cccs3)cc2)oc2ccccc12	3%	/	18µM*	0%	?
COc1ccc(OC)c(NC(=O)c2nnn(Cc3ccc(Br)cc3F)c2N)c1	9%	/	0.79µM*	9%	?
O=C(Nc1ccc2c(c1)N(C1CCCC1)C(=O)c1ccccc1S2)c1ccccc1	/	2.8µM*	/	/	11%
CN1CCC(OC(c2ccccc2)c2ccccc2)CC1	?	?	-2%	-6%	?
CC1CCOC(=O)C=CC=CC(=O)OC2CC3OC4C5OC5(C)C(O)CC4(COC(=O)C1O)C2(C)C31CO1 (stereo not given)	?	/	/	14%	/
COc1cc(C(=O)NNC(=O)NC2CCCCC2)cc(OC)c1OC	-5%	5%	0.25µM*	9%	1%
CCOC(=O)c1sc(N(Cc2ccccc2)C(=O)COC(=O)c2ccc(O)cc2)nc1C	?	2.1µM*	-30%	0%	-3%
Cc1c(C(=O)NC2CCN(Cc3ccccc3)C2)oc2c(Cl)cccc12 (stereo not given)	?	10µM*	57%	-5%	-1%
CCN(CC)S(=O)(=O)c1ccc2c(c1)c(=O)c(C(=O)NCc1ccc3c(c1)OCO3)cn2C	13%	4%	-13%	/	?
CCOC(=O)c1cnc(-n2nc(C)cc2C)[nH]c1=O	/	/	64%	45%	-1%
COCCCNS(=O)(=O)c1ccc(Oc2ncc(C(F)(F)F)cc2Cl)cc1	?	0%	58%	-1%	5%
Cc1ccccc1-c1ccc(C(=O)NCc2ccccc2)o1	11%	?	-23%	-18%	0%
CCCCOC(=O)c1ccc(NC(=O)Cn2nnc3sc4c(c3c2=O)CCCC4)cc1	?	16%[46.1 µM]	/	/	23%
c1ccc(-n2nnc3c(N4CCOCC4)ncnc32)cc1	2.3µM*	5.2µM*	-5%	9%	2%
O=C(CSc1nc2ccccc2[nH]1)Nc1ccccc1N1CCOCC1	8.9µM*	-19%	-14%	6%	1%
CCOc1ccc(-n2nc(CO)c(C(=O)NCc3cccc(OC)c3)n2)cc1	13%[46.1 µM]	?	/	/	-4%
Cc1ccc(-n2ncc(C(=O)NCCCN3CCCCC3)c2C2CCN(C(=O)OC(C)(C)C)CC2)cc1	/	?	/	/	-1%
CCC1C(c2ccccc2)N(C)C(c2ccccc2)CC1(O)c1ccccc1 (stereo not given)	?	?	-18%	-13%	-5%
Cc1ccccc1-c1nnc(SCC(=O)Nc2cccnc2Cl)o1	?	2µM*	-3%	15%	/
Cc1ccc(C(C)(C)C)c(SCC(=O)Nc2nnc(C)s2)c1	7.1µM*	7.1µM*	-27%	-7%	-1%
C=CCNc1nc(NCCOC)c2sc(-c3ccccc3)cc2n1	/	/	/	-5%	/
SMILES	MARV entry inh	LASV entry inh	AmpC no deterg	AMA1-RON2 inh	AmpC detergent
O=[N+]([O-])c1ccc(S(=O)(=O)c2ccccc2)nc1	/	/	-18%	-2%	8%
COC(=O)[C@@]12Cc3ccccc3[C@H]1C[C@H](C)[C@@H](C)N2C(=O)C(F)(F)F	3%[14.2 µM]	/	/	/	/
CCOC(=O)C1(CCc2ccccc2)CCN(Cc2cccc3c2OCO3)CC1	13µM*	?	47%	-5%	-1%
COc1ccc(Nc2nc(NCc3ccco3)nc(N3CCOCC3)n2)cc1	2.8µM*	-1%	-5%	-11%	?
O=C(CCc1ccccc1)N/N=C/c1cc(Br)ccc1O	22µM*	?	-22%	59%	4%
CCOC(=O)c1cnc(N2CCN(c3ccc(C)cc3C)CC2)c2ccccc12	/	?	/	/	17%
CC1(C)CC2CC(C)(CN2S(=O)(=O)c2cccc(C(=O)O)c2)C1 (stereo not given)	/	/	-10%	3%	2%
COc1cccc(/C=N/Nc2nc3ccccc3n3cnnc23)c1O	8.9µM*	?	-18%	79%	-11%
CCn1cc2nc(SCC(=O)Nc3ccc(C)cc3)n(Cc3ccc(C)cc3)c(=O)c2n1	/	?	/	/	5%
NC(=O)c1sc(-n2cnc3ccccc32)cc1OCc1ccccc1Br	/	8.9µM*	/	/	/
CCN(CC)S(=O)(=O)c1cccc(NC(=O)CN2C(=O)c3ccc([N+](=O)[O-])cc3C2=O)c1	5%	-17%	8.9µM*	-2%	?
COc1cccc(/C=N/Nc2ncnc3scc(-c4ccccc4)c23)c1O	1.4µM*	5.2µM*	146%	23%	-13%
COCCNC(=S)N1CCc2cc(OC)c(OC)cc2C1COc1ccc(C(C)C)cc1 (stereo not given)	13µM*	?	150%	?	-11%
CCOc1cccc2sc(NC(=O)c3ccc(S(=O)(=O)N4CCCCC4C)cc3)nc12 (stereo not given)	/	?	/	/	-5%
CSc1nn(Cc2ccc(F)cc2)c(N)c1S(=O)(=O)c1ccc(Cl)cc1	/	?	/	/	3%
N#CC(c1ccccc1)c1ccc2c(C(F)(F)F)cc(C(F)(F)F)nc2n1 (stereo not given)	7.1µM*	11µM*	-13%	?	-12%
O=C(COC(=O)C12CC3CC(CC(Br)(C3)C1)C2)Nc1ccc2[nH]c(=O)[nH]c2c1	?	?	32µM*	0%	-1%
CC(Nc1cc(N2CCN(C(=O)C(C)(C)C)CC2)ccc1[N+](=O)[O-])c1ccccc1 (stereo not given)	?	23µM*	33%	?	-4%
CCCN(c1ccc(OCC)cc1)c1ncnc2nc[nH]c12	/	/	0.71µM*	-2%	?
CCN(CC)CCOC(=O)/C=C/c1ccccc1	2%	/	-6%	-2%	-7%
CC(=O)N1CCN=C1SCc1ccccc1F	/	/	3.5µM*	6%	-7%
Cc1cccn2c(=O)c3cc(C(=O)NCc4ccccc4)c(=N)n(CCCN4CCOCC4)c3nc12	/	/	/	9%	/
c1c2c(cc3sc(N4CCCCC4)nc13)OCO2	?	6.3µM*	-2%	-26%	-10%
CCOc1ccccc1Nc1nc(-c2cccc(Cl)c2)c2c(n1)-c1ccccc1OC2	?	?	/	/	-5%
CC(C)(C)c1ccc(S(=O)(=O)c2cnc(SCC(=O)Nc3ccc4c(c3)OCCO4)[nH]c2=O)cc1	?	/	/	/	1%
COc1cc(/C=C/C(=O)c2ccc(O)cc2)ccc1OCC#N	?	1.6µM*	-24%	17%	?
Cc1cc(C)c2c(=O)nc(SCc3ccccc3C)n(C3CC3)c2n1	/	-7%[46.1 µM]	/	/	22%
